Screening data: PubChem BioAssay, several laboratories
Only some compounds are listed: those with a hit (about 2.7% of all), similar ones and a draw of the others.
MsrA act: activates bovine MsrA enzyme; purified bovine MsrA, absorbance read-out; 360,000 tested, 0.3% active; activation, % at 10.6 µM; AID 602163; in the data active = activation above about 7.5%
MsrA inh: bovine MsrA inhibition; purified bovine MsrA, absorbance read-out; 360,000 tested, 0.75% active; inhibition, % at 15.5 µM
rCAG binder: binds r(CAG) RNA repeats; r(CAG) RNA repeat, TO-PRO-1 dye displacement fluorescence; inhibition, % at 3 µM; 370,000 tested, 1.3% active; AID 651821;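 active = inhibition above the plate cutoff, the mean of all test compounds on that plate plus 3 SD, cut at about 35% in these data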;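 note: higher means more dye released from RNA so lower well fluorescence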
NadD block: inhibitors of Staphylococcus aureus NadD; inhibition, % at 20 µM; 360,000 tested, 0.78% active; purified NadD enzyme, colorimetric absorbance read-out; in the data active = inhibition above about 26%
MsrA act confirm: bovine methionine sulfoxide reductase A activation confirmed; 1,000 tested, 12% active; AID 602270; purified bovine MsrA, absorbance read-out; shares compounds with MsrA act; activation, % at 10.6 µM; in the data active = activation above about 4%;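 note: enzyme coupled to thioredoxin and thioredoxin reductase with NADPH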
NadD conf: NadD (S. aureus) inhibition, single concentration confirmation; shares compounds with NadD block; purified S. aureus NadD, colorimetric enzyme assay; inhibition, % at 20 µM; 2,000 tested, 13% active; AID 624309; in the data active = inhibition mostly above about 42%, no sharp cut-off; inactive = mostly below about 42%
MsrA inh confirm: bovine MsrA inhibition, confirmed | shares compounds with MsrA inh | purified bovine MsrA, absorbance read-out | inhibition, % at 15.5 µM | 2,300 tested, 41% active | AID 651822;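 note: coupled to thioredoxin reductase with NADPH and selenocystamine and DMSO as substrate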
rCAG binder conf: r(CAG) RNA repeat binding, confirmation | shares compounds with rCAG binder | TO-PRO-1 dye displacement fluorescence | inhibition, % at 3 µM | 4,300 tested, 70% active | AID 652065;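 active = inhibition above a per-plate cutoff, the mean inhibition of sample wells plus 3 SD, cut at about 35% in these data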;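 note: loss of TO-PRO-1 fluorescence as compound displaces dye from 1x1 AA loop RNA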
DNA CAG counter: DNA CAG dye complex inhibition counter-screen; 4,300 tested, 94% active; AID 652068; inhibition, % at 3 µM; shares compounds with rCAG binder; d(CAG) DNA oligo TO-PRO-1 dye displacement, fluorescence;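 active = inhibition above its plate's cutoff, the mean test-well inhibition plus 3 SD, cut at about 4.8% in these data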;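 note: hits displace the dye from DNA and so lower well fluorescence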
Large screens that a line does not name were inactive (follow-up assays come after a bar, where shown). Cut-off read from the data, not from the text of the source, unless noted: active = inhibition above about 4.5%; inactive = the rest.

O=C1CCC(C(=O)N2CCCC2)CN1Cc1cccc(C(F)(F)F)c1 (centres undefined)	MsrA act 9.8 | MsrA act confirm inactive
O=C(c1ccccc1)c1nn(-c2ccccc2)c(=O)cc1-c1ccccc1	none (no result: MsrA inh, rCAG binder)
O=C1c2cc(CO)cc(O)c2C(=O)c2c(O[C@@H]3OC(CO)[C@@H](O)[C@@H](O)[C@@H]3O)cccc21 (some centres undefined)	none
CC(C)n1c(=S)[nH]c2scc(-c3cccs3)c2c1=O	MsrA act 8.0, NadD block 30 | MsrA act confirm inactive | NadD conf 67
Cc1ccc(-n2sc3ccccc3c2=O)cc1S(=O)(=O)N1CCCCC1	none
COc1ccc(CNC(=O)c2c(C)oc3c2C(=O)c2ccccc2C3=O)cc1	MsrA act 7.9, MsrA inh 7.6 | MsrA act confirm 8.0 | MsrA inh confirm 9.0
CN(C)S(=O)(=O)c1ccc(Cl)c(NC(=O)COC(=O)CNS(=O)(=O)c2c(F)cccc2F)c1	MsrA act 8.8 | MsrA act confirm inactive
c1ccc(Nc2nc(-c3ccccn3)cs2)cc1	none
O=C(NCCc1ccc(Cl)cc1)C12CC3CC(CC(O)(C3)C1)C2	MsrA act 9.2 | MsrA act confirm inactive
COc1ccc(OC)c(NC(=O)CCC(=O)Oc2ccc(C)cc2)c1	none
O=C(NCc1ccco1)/C(=C\C=C\c1ccccc1)NC(=O)c1ccco1	none
COc1cc(/C=C/C(=O)O)cc(OC)c1OC	none
COc1ccc(-n2c(C)nnc2SCC(=O)N2CCOCC2)cc1	none
CC(C)c1ccc(Nc2n[nH]c(=S)s2)cc1	MsrA act 8.6 | MsrA act confirm inactive
COc1ccc(CC(=O)Nc2cc(Cl)ccc2C(=O)O)cc1	none
CCC(C)[C@H](NC(=O)N1CCC(C)CC1)C(=O)OC (some centres undefined)	MsrA act 14 | MsrA act confirm inactive
CSc1ccc(/C=C2\CCn3c2nc2cc(C(=O)O)ccc2c3=O)cc1	MsrA act 10, MsrA inh 5.0 | MsrA act confirm inactive | MsrA inh confirm 4.8
COc1cc(C=c2c3ccccc3n3c2cc(-c2ccccc2)[n+]3C)cc(OC)c1OC	MsrA act 18, MsrA inh 12 | MsrA act confirm 9.9 | MsrA inh confirm inactive
CC(=O)Nc1cccc(OCC(=O)Nc2ccccc2)c1	none
CCOc1ccccc1-c1nc(-c2ccncc2)no1	MsrA act 8.4 | MsrA act confirm inactive
COc1ccc(NC(=O)c2ccc([N+](=O)[O-])cc2[N+](=O)[O-])c(OC)c1	MsrA act 11 | MsrA act confirm inactive
O=c1c2cc(F)ccc2sn1-c1ccccc1	MsrA act 15 | MsrA act confirm 9.8
Cc1ccc(OCC(=O)Nc2ccc(S(=O)(=O)Nc3cc(C)nc(C)n3)cc2)c(C)c1	none
O=C1C(Cl)=C(Nc2ccc3cn[nH]c3c2)C(=O)c2ccccc21	MsrA act 26, MsrA inh 17 | MsrA act confirm 15 | MsrA inh confirm 10
O=C1/C(=C/c2ccncc2)SC(=S)N1C1CCCCC1	none
O=C(c1ccccc1)c1coc2c1C(=O)c1ccccc1C2=O	MsrA act 8.2, MsrA inh 19 | MsrA act confirm 16 | MsrA inh confirm 26
O=C1c2ccccc2C(=O)c2cc(S(=O)(=O)Nc3ccccc3)ccc21	MsrA act 10.0, MsrA inh 29 | MsrA act confirm 5.8 | MsrA inh confirm 31
COc1ccc(-c2csc(NC(=O)c3ccccc3NS(=O)(=O)c3ccc(F)c(F)c3)n2)cc1	MsrA act 15, rCAG binder 89 | MsrA act confirm inactive | rCAG binder conf 90 | DNA CAG counter 75
